Among the data in paper PMC7862700, “An all-to-all approach to the identification of sequence-specific readers for epigenetic DNA modifications on cytosine” are binding signal values, retold here.

Holding throughout (assay): DAPPL (digital affinity profiling via proximity ligation, sequencing); 10 mM Tris-HCl pH 7.5, 50 mM NaCl, 1 mM DTT, 4% glycerol, room temperature, 30 min; GST-TFs on glutathione beads, 16-mer random dsDNA library, 0.1% formaldehyde crosslink after washing; high values mean tight binding
One experiment addresses T1, FEV (Homo sapiens, UniProt Q99581 1-238).
T1 sequence: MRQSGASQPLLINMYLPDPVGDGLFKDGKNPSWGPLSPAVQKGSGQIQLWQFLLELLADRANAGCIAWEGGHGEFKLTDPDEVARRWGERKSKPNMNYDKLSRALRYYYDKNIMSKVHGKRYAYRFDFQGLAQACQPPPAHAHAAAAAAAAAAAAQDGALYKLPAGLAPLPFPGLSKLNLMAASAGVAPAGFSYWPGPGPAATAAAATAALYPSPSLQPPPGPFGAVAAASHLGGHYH
To be noted: protein: recombinant; tags: N-terminal GST; dsDNA, one strand shown. In a few lines:
(§1)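 Pools were built from human transcription factors expressed in yeast as GST fusions, captured on glutathione beads and DNA-barcoded, along with a tag-only sample. Incubation with 200 nmole of a 16-mer random double-stranded DNA library lasted 30 min at room temperature in Tris/NaCl/DTT/glycerol buffer, and was followed by washing, 0.1% formaldehyde crosslinking, proximity ligation, PCR amplification and Illumina NextSeq500 sequencing. Binding signal is the quotient of each hexamer's read frequency for a factor and its frequency for the tag-only sample.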

For the next experiment, the target named is ETV5 (Homo sapiens, UniProt P41161 1-510). To be noted: protein: recombinant; tags: N-terminal GST; dsDNA, one strand shown. In a few lines: as §1
ETV5, sequence (P41161 whole entry): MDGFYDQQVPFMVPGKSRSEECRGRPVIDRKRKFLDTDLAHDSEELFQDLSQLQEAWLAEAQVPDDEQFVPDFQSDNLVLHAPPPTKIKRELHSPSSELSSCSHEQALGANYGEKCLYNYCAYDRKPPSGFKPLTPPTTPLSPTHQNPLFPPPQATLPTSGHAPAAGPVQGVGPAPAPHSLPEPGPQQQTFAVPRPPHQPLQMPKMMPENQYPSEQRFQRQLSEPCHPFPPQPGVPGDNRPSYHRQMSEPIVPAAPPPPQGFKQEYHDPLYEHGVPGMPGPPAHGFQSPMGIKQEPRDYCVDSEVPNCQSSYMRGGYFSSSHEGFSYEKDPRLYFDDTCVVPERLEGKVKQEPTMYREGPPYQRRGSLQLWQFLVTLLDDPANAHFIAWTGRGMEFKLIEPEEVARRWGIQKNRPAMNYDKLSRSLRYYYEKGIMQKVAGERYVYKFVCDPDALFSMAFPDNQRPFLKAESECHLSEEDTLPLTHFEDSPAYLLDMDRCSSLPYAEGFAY
For the next experiment, the target named is HSF1 (Homo sapiens, UniProt Q00613 1-529). To be noted: protein: recombinant; tags: N-terminal GST; chain copies: 3; dsDNA, one strand shown. In a few lines: as §1
HSF1, sequence (Q00613 whole entry): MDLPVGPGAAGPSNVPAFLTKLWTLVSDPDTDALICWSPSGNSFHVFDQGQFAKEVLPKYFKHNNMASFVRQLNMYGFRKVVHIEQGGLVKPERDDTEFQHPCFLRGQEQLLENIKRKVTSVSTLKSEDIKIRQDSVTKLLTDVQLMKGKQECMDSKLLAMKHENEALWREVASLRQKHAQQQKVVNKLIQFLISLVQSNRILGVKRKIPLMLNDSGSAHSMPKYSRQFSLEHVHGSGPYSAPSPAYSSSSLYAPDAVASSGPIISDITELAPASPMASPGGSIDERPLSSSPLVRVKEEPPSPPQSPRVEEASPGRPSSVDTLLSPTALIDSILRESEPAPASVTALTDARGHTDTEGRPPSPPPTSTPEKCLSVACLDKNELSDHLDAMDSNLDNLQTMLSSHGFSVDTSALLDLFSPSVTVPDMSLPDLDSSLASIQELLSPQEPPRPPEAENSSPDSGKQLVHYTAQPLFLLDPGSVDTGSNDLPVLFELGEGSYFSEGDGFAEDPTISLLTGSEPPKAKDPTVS
The next experiment concerns the target T2, SPIC (Homo sapiens, UniProt Q8N5J4 1-248).
T2 sequence: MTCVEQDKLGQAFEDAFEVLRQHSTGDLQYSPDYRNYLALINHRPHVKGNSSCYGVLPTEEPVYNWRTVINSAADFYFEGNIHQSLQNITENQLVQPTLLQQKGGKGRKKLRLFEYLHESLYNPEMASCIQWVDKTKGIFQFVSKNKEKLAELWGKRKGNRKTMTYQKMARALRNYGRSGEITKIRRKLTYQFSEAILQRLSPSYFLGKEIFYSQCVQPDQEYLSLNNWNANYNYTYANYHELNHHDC
Conditions: protein: recombinant; tags: N-terminal GST; dsDNA, one strand shown. In a few lines:
as §1

For another experiment, the target named is ELF4 (Homo sapiens, UniProt Q99607 1-663). Conditions: protein: recombinant; tags: N-terminal GST; dsDNA, one strand shown. Summed up:
as §1

For a further experiment, the target named is T3, ELK4 (Homo sapiens, UniProt P28324-2 1-405).
T3 sequence: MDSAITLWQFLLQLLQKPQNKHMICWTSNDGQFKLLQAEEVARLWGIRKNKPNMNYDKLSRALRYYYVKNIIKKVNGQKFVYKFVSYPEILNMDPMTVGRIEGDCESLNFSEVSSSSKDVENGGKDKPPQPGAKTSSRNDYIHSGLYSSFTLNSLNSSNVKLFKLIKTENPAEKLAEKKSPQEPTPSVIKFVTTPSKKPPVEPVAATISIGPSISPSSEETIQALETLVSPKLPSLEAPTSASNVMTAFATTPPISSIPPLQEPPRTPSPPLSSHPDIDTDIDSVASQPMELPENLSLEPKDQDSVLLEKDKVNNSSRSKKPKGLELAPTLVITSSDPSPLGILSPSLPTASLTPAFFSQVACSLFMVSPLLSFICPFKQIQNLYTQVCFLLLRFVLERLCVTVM
Conditions: protein: recombinant; tags: N-terminal GST; dsDNA, one strand shown. In a few lines:
as §1

Another experiment concerns the target T4, ETV2 (Homo sapiens, UniProt O00321 1-342).
T4 sequence: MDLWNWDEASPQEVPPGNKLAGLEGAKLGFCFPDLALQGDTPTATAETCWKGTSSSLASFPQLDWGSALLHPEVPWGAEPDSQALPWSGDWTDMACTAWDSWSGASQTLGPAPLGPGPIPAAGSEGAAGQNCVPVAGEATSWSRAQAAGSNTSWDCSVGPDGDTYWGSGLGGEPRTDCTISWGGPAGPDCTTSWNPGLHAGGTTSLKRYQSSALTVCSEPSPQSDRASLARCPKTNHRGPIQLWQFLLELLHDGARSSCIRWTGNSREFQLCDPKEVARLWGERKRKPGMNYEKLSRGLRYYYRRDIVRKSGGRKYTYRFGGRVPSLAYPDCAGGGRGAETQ
To be noted: protein: recombinant; tags: N-terminal GST; dsDNA, one strand shown. In a few lines: as §1

A further experiment concerns the target T5, ELF3 (Homo sapiens, UniProt P78545 1-371).
T5 sequence: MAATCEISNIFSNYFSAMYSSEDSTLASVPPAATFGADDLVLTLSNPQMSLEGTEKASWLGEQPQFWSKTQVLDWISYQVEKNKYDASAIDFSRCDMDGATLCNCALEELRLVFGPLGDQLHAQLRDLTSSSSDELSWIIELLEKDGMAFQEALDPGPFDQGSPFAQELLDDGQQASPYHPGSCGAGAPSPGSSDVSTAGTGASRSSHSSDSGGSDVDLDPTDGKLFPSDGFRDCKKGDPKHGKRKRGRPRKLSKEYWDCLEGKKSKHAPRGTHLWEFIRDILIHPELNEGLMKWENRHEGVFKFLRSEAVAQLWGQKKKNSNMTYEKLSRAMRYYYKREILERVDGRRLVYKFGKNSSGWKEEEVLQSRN
To be noted: protein: recombinant; tags: N-terminal GST; dsDNA, one strand shown. In a few lines:
as §1

A further experiment deals with CRX (Homo sapiens, UniProt O43186 1-299). To be noted: protein: recombinant; tags: N-terminal GST; dsDNA, one strand shown. In a few lines:
as §1

A further experiment concerns the target ETV1 (Homo sapiens, UniProt P50549 1-477). Conditions: protein: recombinant; tags: N-terminal GST; dsDNA, one strand shown. In a few lines: as §1

CRX, sequence (O43186 whole entry): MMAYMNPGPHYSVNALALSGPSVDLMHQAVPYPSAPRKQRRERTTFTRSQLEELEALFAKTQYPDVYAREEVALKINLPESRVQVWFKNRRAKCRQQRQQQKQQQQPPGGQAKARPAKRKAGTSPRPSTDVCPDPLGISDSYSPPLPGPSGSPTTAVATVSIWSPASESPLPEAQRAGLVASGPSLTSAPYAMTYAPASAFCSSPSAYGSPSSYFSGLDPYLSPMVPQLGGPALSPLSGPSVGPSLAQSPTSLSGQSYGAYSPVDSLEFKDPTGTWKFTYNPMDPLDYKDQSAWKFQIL
ETV1, sequence (P50549 whole entry): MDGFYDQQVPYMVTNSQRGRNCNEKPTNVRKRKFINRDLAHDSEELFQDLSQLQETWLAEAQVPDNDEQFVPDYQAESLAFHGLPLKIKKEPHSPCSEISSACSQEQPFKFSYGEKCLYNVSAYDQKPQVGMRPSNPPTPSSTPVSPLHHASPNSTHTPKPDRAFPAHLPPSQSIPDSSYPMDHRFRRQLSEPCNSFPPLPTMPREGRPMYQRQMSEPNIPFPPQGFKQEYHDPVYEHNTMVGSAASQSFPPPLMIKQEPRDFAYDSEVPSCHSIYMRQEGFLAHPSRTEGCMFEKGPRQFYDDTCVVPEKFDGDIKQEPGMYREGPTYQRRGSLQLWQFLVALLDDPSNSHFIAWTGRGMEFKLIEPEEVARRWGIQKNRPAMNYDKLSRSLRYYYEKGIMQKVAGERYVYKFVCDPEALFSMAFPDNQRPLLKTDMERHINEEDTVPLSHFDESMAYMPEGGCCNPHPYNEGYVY
ELF4, sequence (Q99607 whole entry): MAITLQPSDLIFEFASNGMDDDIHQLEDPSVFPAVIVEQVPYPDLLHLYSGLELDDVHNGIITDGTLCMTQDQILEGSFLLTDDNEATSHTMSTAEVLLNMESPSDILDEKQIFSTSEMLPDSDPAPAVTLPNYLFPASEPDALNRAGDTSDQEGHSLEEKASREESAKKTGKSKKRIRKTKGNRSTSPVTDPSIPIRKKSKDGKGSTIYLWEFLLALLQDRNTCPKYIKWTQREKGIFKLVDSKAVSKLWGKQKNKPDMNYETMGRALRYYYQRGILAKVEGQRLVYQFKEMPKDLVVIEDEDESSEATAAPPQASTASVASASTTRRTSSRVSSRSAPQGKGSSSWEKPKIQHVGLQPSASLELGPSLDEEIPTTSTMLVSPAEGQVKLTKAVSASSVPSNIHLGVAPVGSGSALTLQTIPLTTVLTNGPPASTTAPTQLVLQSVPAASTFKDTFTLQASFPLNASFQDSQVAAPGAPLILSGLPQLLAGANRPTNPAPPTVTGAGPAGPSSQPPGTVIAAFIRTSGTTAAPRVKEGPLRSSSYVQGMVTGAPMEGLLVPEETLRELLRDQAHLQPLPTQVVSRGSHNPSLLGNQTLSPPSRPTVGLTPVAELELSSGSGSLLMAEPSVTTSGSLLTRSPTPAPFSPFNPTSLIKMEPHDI

On to CTCCTA, for which the binding signal was 1.32 fold enrichment (6-mer frequency, TF over GST control) in the experiment with FEV; 1.28 fold enrichment (6-mer frequency, TF over GST control) with ETV5; 1.39 fold enrichment (6-mer frequency, TF over GST control) with HSF1; 1.49 fold enrichment (6-mer frequency, TF over GST control) in the experiment with SPIC; 1.44 fold enrichment (6-mer frequency, TF over GST control) with ELF4; 1.46 fold enrichment (6-mer frequency, TF over GST control) with ELK4. For the same sequence, the binding signal with ETV2 is 1.24 fold enrichment (6-mer frequency, TF over GST control); with ELF3, 1.31 fold enrichment (6-mer frequency, TF over GST control); with CRX, 1.49 fold enrichment (6-mer frequency, TF over GST control); with ETV1 it was 1.29 fold enrichment (6-mer frequency, TF over GST control).

Consider CCGATA, for which the binding signal was 1.14 fold enrichment (6-mer frequency, TF over GST control) with FEV; 1.15 fold enrichment (6-mer frequency, TF over GST control) with ETV5; 1.16 fold enrichment (6-mer frequency, TF over GST control) in the experiment with HSF1; 1.2 fold enrichment (6-mer frequency, TF over GST control) with SPIC; 1.2 fold enrichment (6-mer frequency, TF over GST control) in the experiment with ELF4; 1.08 fold enrichment (6-mer frequency, TF over GST control) in the experiment with ELK4. Further, the binding signal in the experiment with ETV2 is 1.25 fold enrichment (6-mer frequency, TF over GST control); with ELF3, 1.05 fold enrichment (6-mer frequency, TF over GST control); with CRX, 1.27 fold enrichment (6-mer frequency, TF over GST control); with ETV1 it was 1.16 fold enrichment (6-mer frequency, TF over GST control).

For TATTGA, the binding signal in the experiment with FEV was 1.1 fold enrichment (6-mer frequency, TF over GST control); with ETV5, 1.1 fold enrichment (6-mer frequency, TF over GST control); with HSF1, 1.14 fold enrichment (6-mer frequency, TF over GST control); with SPIC it was 1.2 fold enrichment (6-mer frequency, TF over GST control); with ELF4, 1.17 fold enrichment (6-mer frequency, TF over GST control); with ELK4, 1.17 fold enrichment (6-mer frequency, TF over GST control). Moreover, the binding signal is 1.14 fold enrichment (6-mer frequency, TF over GST control) in the experiment with ETV2; 1.19 fold enrichment (6-mer frequency, TF over GST control) with ELF3; 1.29 fold enrichment (6-mer frequency, TF over GST control) with CRX; 1.16 fold enrichment (6-mer frequency, TF over GST control) in the experiment with ETV1.

As for CCTAAG, the binding signal is 1.14 fold enrichment (6-mer frequency, TF over GST control) in the experiment with FEV; 1.2 fold enrichment (6-mer frequency, TF over GST control) with ETV5; 1.35 fold enrichment (6-mer frequency, TF over GST control) in the experiment with HSF1; 1.14 fold enrichment (6-mer frequency, TF over GST control) with SPIC; 1.26 fold enrichment (6-mer frequency, TF over GST control) in the experiment with ELF4; 1.27 fold enrichment (6-mer frequency, TF over GST control) in the experiment with ELK4. For the same sequence, the binding signal is 1.08 fold enrichment (6-mer frequency, TF over GST control) with ETV2; 1.09 fold enrichment (6-mer frequency, TF over GST control) with ELF3; 1.85 fold enrichment (6-mer frequency, TF over GST control) in the experiment with CRX; 1.09 fold enrichment (6-mer frequency, TF over GST control) with ETV1.

As to AACTGC, the binding signal was 1.42 fold enrichment (6-mer frequency, TF over GST control) with FEV; 1.38 fold enrichment (6-mer frequency, TF over GST control) in the experiment with ETV5; 1.07 fold enrichment (6-mer frequency, TF over GST control) with HSF1; 1.49 fold enrichment (6-mer frequency, TF over GST control) with SPIC; 1.31 fold enrichment (6-mer frequency, TF over GST control) with ELF4; 1.33 fold enrichment (6-mer frequency, TF over GST control) in the experiment with ELK4. The binding signal with ETV2 was 1.19 fold enrichment (6-mer frequency, TF over GST control); with ELF3 it was 1.32 fold enrichment (6-mer frequency, TF over GST control); in the experiment with CRX it was 1.05 fold enrichment (6-mer frequency, TF over GST control); with ETV1 it was 1.36 fold enrichment (6-mer frequency, TF over GST control).

Turning to GAATGT, the binding signal is 1.07 fold enrichment (6-mer frequency, TF over GST control) with FEV; 1.07 fold enrichment (6-mer frequency, TF over GST control) with ETV5; 1.88 fold enrichment (6-mer frequency, TF over GST control) with HSF1; 1.11 fold enrichment (6-mer frequency, TF over GST control) with SPIC; 1.07 fold enrichment (6-mer frequency, TF over GST control) with ELF4; 1.07 fold enrichment (6-mer frequency, TF over GST control) with ELK4. Moreover, the binding signal is 1.03 fold enrichment (6-mer frequency, TF over GST control) in the experiment with ETV2; 1.2 fold enrichment (6-mer frequency, TF over GST control) in the experiment with ELF3; 1.02 fold enrichment (6-mer frequency, TF over GST control) in the experiment with CRX; 1.03 fold enrichment (6-mer frequency, TF over GST control) with ETV1.

For the sequence CTGAAT, the binding signal is 1.32 fold enrichment (6-mer frequency, TF over GST control) with FEV; 1.29 fold enrichment (6-mer frequency, TF over GST control) in the experiment with ETV5; 1.37 fold enrichment (6-mer frequency, TF over GST control) with HSF1; 1.29 fold enrichment (6-mer frequency, TF over GST control) in the experiment with SPIC; 1.29 fold enrichment (6-mer frequency, TF over GST control) with ELF4; 1.31 fold enrichment (6-mer frequency, TF over GST control) with ELK4. In addition, the binding signal with ETV2 is 1.5 fold enrichment (6-mer frequency, TF over GST control); with ELF3 it was 1.15 fold enrichment (6-mer frequency, TF over GST control); in the experiment with CRX, 1.34 fold enrichment (6-mer frequency, TF over GST control); in the experiment with ETV1, 1.36 fold enrichment (6-mer frequency, TF over GST control).
